For seven sequences, binding signal results are on record in PMC7862700, “An all-to-all approach to the identification of sequence-specific readers for epigenetic DNA modifications on cytosine”.

What all share (test): DAPPL (digital affinity profiling via proximity ligation, sequencing); 10 mM Tris-HCl pH 7.5, 50 mM NaCl, 1 mM DTT, 4% glycerol, room temperature, 30 min; GST-TFs on glutathione beads, 16-mer random dsDNA library, 0.1% formaldehyde crosslink after washing; high values mean tight binding
One assay addresses T1, FEV (Homo sapiens, UniProt Q99581 1-238).
T1 sequence: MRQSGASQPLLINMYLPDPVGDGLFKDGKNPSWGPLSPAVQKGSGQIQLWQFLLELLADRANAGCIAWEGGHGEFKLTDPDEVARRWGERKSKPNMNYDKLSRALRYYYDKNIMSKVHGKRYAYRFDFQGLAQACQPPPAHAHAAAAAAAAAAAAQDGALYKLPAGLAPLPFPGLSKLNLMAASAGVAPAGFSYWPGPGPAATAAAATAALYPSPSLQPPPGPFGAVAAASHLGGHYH
Conditions: protein: recombinant; tags: N-terminal GST; dsDNA, one strand shown. In outline:
(§1)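 Binding signal is each hexamer's read frequency for a factor divided by its frequency in the tag-only sample. The factors were GST-fused human transcription factors from yeast, captured on glutathione beads, DNA-barcoded and pooled with that sample. Pools were incubated with 200 nmole of a random double-stranded 16-mer DNA library in Tris/NaCl/DTT/glycerol buffer at room temperature for 30 min, then washed, crosslinked with 0.1% formaldehyde, proximity-ligated with BsaI/T4 ligase (1 h, 37 °C), PCR-amplified and sequenced on an Illumina NextSeq500.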

The next assay deals with ETV5 (Homo sapiens, UniProt P41161 1-510). Conditions: protein: recombinant; tags: N-terminal GST; dsDNA, one strand shown. A digest of the protocol:
as §1

The target in a further assay is HSF1 (Homo sapiens, UniProt Q00613 1-529). The note with it: protein: recombinant; tags: N-terminal GST; chain copies: 3; dsDNA, one strand shown. A digest of the protocol:
as §1

Another assay concerns the target T2, SPIC (Homo sapiens, UniProt Q8N5J4 1-248).
T2 sequence: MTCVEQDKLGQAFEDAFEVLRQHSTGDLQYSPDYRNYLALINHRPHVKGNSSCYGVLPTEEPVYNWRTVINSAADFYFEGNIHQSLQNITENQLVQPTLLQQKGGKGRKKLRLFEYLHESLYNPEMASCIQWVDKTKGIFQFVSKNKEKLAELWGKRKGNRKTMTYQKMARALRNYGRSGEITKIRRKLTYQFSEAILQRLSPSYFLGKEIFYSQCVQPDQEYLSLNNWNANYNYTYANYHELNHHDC
The note with it: protein: recombinant; tags: N-terminal GST; dsDNA, one strand shown. A digest of the protocol: as §1

The target of the next assay is ELF4 (Homo sapiens, UniProt Q99607 1-663). The note with it: protein: recombinant; tags: N-terminal GST; dsDNA, one strand shown. A digest of the protocol:
as §1

A further assay concerns the target T3, ELK4 (Homo sapiens, UniProt P28324-2 1-405).
T3 sequence: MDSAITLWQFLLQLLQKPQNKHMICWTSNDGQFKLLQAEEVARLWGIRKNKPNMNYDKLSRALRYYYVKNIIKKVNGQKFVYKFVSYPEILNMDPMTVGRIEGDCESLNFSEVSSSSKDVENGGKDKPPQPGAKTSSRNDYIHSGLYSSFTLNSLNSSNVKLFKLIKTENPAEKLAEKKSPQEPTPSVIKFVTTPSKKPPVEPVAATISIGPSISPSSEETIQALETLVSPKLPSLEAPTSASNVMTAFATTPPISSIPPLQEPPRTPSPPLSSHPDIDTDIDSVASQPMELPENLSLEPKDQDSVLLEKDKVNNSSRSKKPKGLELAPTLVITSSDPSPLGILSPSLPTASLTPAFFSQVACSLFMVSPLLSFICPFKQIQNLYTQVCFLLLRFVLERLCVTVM
Conditions: protein: recombinant; tags: N-terminal GST; dsDNA, one strand shown. In outline:
as §1

In a further assay the target is T4, ETV2 (Homo sapiens, UniProt O00321 1-342).
T4 sequence: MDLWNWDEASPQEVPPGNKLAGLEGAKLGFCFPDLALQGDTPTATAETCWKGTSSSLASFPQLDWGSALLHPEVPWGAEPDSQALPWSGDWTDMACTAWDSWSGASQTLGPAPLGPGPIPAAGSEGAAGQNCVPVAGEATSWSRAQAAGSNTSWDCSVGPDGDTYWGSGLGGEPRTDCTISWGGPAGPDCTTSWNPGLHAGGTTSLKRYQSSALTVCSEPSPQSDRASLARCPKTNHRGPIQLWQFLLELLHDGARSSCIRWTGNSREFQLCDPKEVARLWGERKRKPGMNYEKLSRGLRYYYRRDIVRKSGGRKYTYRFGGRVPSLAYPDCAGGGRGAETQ
The note with it: protein: recombinant; tags: N-terminal GST; dsDNA, one strand shown. In outline: as §1

A further assay deals with T5, ELF3 (Homo sapiens, UniProt P78545 1-371).
T5 sequence: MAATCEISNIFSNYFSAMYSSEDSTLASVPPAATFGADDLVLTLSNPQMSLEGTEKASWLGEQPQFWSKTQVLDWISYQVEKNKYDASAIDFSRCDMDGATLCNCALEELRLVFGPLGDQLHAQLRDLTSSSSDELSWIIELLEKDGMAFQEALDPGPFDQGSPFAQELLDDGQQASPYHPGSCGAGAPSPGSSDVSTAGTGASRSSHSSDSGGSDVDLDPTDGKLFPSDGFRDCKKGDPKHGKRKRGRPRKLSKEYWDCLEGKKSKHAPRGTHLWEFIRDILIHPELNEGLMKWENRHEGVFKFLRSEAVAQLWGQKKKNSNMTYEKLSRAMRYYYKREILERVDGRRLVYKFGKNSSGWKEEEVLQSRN
Conditions: protein: recombinant; tags: N-terminal GST; dsDNA, one strand shown. In outline:
as §1

For another assay, the target named is CRX (Homo sapiens, UniProt O43186 1-299). The note with it: protein: recombinant; tags: N-terminal GST; dsDNA, one strand shown. A digest of the protocol:
as §1

For a further assay, the target named is ETV1 (Homo sapiens, UniProt P50549 1-477). The note with it: protein: recombinant; tags: N-terminal GST; dsDNA, one strand shown. In outline:
as §1

Chain of CRX (O43186 whole entry): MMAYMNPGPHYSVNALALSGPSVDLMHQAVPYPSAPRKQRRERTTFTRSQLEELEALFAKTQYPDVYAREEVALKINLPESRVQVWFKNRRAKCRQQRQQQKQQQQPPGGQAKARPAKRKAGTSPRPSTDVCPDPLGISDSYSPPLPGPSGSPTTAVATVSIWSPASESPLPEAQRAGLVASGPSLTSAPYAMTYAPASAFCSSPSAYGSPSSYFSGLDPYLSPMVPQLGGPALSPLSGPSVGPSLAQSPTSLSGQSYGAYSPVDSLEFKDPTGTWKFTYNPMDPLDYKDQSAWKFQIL
Chain of ELF4 (Q99607 whole entry): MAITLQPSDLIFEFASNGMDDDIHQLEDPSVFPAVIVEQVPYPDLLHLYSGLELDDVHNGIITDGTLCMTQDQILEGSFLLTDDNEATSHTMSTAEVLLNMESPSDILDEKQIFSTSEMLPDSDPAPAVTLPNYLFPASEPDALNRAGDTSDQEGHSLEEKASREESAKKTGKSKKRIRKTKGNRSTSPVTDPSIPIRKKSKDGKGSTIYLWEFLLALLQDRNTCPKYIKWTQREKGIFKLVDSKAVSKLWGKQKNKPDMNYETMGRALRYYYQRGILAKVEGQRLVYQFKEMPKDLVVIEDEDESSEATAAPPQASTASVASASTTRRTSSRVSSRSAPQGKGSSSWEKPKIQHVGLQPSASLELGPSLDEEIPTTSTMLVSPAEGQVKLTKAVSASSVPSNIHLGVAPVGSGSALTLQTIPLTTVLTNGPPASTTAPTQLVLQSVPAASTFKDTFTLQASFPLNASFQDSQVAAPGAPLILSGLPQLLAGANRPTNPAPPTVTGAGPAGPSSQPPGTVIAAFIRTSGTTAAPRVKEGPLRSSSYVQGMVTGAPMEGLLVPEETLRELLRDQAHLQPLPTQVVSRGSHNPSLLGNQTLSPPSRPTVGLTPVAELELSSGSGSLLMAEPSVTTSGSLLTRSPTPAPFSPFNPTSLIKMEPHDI
Chain of ETV1 (P50549 whole entry): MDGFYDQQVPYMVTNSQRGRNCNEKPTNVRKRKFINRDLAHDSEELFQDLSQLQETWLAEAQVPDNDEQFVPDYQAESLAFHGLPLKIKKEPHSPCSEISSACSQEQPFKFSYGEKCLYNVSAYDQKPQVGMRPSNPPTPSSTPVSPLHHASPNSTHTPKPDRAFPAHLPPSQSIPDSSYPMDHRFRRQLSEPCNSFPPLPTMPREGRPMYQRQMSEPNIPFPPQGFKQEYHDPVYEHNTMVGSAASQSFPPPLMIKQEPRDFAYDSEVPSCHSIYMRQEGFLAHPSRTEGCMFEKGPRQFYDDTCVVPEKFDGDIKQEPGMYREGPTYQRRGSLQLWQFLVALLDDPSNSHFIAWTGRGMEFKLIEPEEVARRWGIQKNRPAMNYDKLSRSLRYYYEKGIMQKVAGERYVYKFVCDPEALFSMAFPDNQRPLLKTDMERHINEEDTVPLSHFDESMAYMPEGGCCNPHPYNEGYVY
Chain of HSF1 (Q00613 whole entry): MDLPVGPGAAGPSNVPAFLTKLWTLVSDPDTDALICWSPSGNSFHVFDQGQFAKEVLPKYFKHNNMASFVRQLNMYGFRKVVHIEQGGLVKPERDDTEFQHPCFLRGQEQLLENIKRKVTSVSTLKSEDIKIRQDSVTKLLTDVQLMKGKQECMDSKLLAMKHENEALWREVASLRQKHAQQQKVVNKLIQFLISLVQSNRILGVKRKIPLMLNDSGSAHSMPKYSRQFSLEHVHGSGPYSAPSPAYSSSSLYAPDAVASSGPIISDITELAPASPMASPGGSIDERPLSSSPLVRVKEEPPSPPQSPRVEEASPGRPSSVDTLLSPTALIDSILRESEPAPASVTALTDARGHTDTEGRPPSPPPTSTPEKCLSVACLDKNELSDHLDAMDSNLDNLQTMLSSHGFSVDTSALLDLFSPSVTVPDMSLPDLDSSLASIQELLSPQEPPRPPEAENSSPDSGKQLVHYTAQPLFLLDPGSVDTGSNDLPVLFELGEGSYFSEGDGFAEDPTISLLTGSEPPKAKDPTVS
Chain of ETV5 (P41161 whole entry): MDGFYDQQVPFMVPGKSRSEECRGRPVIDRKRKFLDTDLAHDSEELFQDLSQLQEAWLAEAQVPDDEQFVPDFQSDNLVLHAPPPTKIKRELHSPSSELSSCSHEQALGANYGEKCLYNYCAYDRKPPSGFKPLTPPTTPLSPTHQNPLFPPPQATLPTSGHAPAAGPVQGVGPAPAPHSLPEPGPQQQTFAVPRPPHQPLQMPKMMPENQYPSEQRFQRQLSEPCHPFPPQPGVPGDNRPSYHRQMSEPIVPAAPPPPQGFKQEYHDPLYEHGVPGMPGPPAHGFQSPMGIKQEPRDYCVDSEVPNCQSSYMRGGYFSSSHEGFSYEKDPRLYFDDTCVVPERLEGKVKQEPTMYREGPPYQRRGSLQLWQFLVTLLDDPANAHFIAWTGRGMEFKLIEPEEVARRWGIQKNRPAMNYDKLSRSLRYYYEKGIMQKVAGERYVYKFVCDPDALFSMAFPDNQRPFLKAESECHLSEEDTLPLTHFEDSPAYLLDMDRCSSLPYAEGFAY

Consider CACGAT, for which the binding signal with FEV was 1.23 fold enrichment (6-mer frequency, TF over GST control); in the assay with ETV5 it was 1.26 fold enrichment (6-mer frequency, TF over GST control); with HSF1 it was 1.27 fold enrichment (6-mer frequency, TF over GST control); in the assay with SPIC, 1.55 fold enrichment (6-mer frequency, TF over GST control); in the assay with ELF4, 1.34 fold enrichment (6-mer frequency, TF over GST control); in the assay with ELK4 it was 1.24 fold enrichment (6-mer frequency, TF over GST control). The binding signal is 1.17 fold enrichment (6-mer frequency, TF over GST control) in the assay with ETV2; 1.36 fold enrichment (6-mer frequency, TF over GST control) with ELF3; 1.39 fold enrichment (6-mer frequency, TF over GST control) in the assay with CRX; 1.28 fold enrichment (6-mer frequency, TF over GST control) in the assay with ETV1.
In the case of GCTCCT, the binding signal was 1.46 fold enrichment (6-mer frequency, TF over GST control) with FEV; 1.4 fold enrichment (6-mer frequency, TF over GST control) with ETV5; 1.29 fold enrichment (6-mer frequency, TF over GST control) with HSF1; 1.44 fold enrichment (6-mer frequency, TF over GST control) in the assay with SPIC; 1.51 fold enrichment (6-mer frequency, TF over GST control) with ELF4; 1.33 fold enrichment (6-mer frequency, TF over GST control) with ELK4. Moreover, the binding signal was 1.57 fold enrichment (6-mer frequency, TF over GST control) with ETV2; 1.57 fold enrichment (6-mer frequency, TF over GST control) with ELF3; 1.34 fold enrichment (6-mer frequency, TF over GST control) with CRX; 1.46 fold enrichment (6-mer frequency, TF over GST control) with ETV1.
Regarding TTGGGG, the binding signal is 1.17 fold enrichment (6-mer frequency, TF over GST control) with FEV; 1.24 fold enrichment (6-mer frequency, TF over GST control) in the assay with ETV5; 1.11 fold enrichment (6-mer frequency, TF over GST control) with HSF1; 1.21 fold enrichment (6-mer frequency, TF over GST control) with SPIC; 1.24 fold enrichment (6-mer frequency, TF over GST control) with ELF4; 1.34 fold enrichment (6-mer frequency, TF over GST control) with ELK4. Besides, the binding signal was 1.17 fold enrichment (6-mer frequency, TF over GST control) with ETV2; 1.24 fold enrichment (6-mer frequency, TF over GST control) with ELF3; 1.23 fold enrichment (6-mer frequency, TF over GST control) in the assay with CRX; 1.38 fold enrichment (6-mer frequency, TF over GST control) with ETV1.
As for TACATA, the binding signal with FEV was 1.21 fold enrichment (6-mer frequency, TF over GST control); with ETV5, 1.24 fold enrichment (6-mer frequency, TF over GST control); with HSF1 it was 1.15 fold enrichment (6-mer frequency, TF over GST control); with SPIC, 1.36 fold enrichment (6-mer frequency, TF over GST control); in the assay with ELF4, 1.22 fold enrichment (6-mer frequency, TF over GST control); in the assay with ELK4, 1.22 fold enrichment (6-mer frequency, TF over GST control). Moreover, the binding signal in the assay with ETV2 was 1.24 fold enrichment (6-mer frequency, TF over GST control); in the assay with ELF3, 1.18 fold enrichment (6-mer frequency, TF over GST control); in the assay with CRX, 1.27 fold enrichment (6-mer frequency, TF over GST control); with ETV1 it was 1.25 fold enrichment (6-mer frequency, TF over GST control).
For the sequence AAGATG, the binding signal with FEV was 1.01 fold enrichment (6-mer frequency, TF over GST control); in the assay with ETV5, 1.14 fold enrichment (6-mer frequency, TF over GST control); with HSF1, 1.19 fold enrichment (6-mer frequency, TF over GST control); in the assay with SPIC it was 1.1 fold enrichment (6-mer frequency, TF over GST control); with ELF4, 1.24 fold enrichment (6-mer frequency, TF over GST control); in the assay with ELK4, 1.22 fold enrichment (6-mer frequency, TF over GST control). Further, the binding signal was 1.13 fold enrichment (6-mer frequency, TF over GST control) in the assay with ETV2; 1.19 fold enrichment (6-mer frequency, TF over GST control) with ELF3; 1.27 fold enrichment (6-mer frequency, TF over GST control) with CRX; 1.12 fold enrichment (6-mer frequency, TF over GST control) in the assay with ETV1.
For the sequence GTATCT, the binding signal with FEV was 1.14 fold enrichment (6-mer frequency, TF over GST control); with ETV5 it was 1.11 fold enrichment (6-mer frequency, TF over GST control); with HSF1, 1.15 fold enrichment (6-mer frequency, TF over GST control); with SPIC, 1.15 fold enrichment (6-mer frequency, TF over GST control); with ELF4, 1.14 fold enrichment (6-mer frequency, TF over GST control); with ELK4, 1.22 fold enrichment (6-mer frequency, TF over GST control). The binding signal was 1.23 fold enrichment (6-mer frequency, TF over GST control) with ETV2; 1.26 fold enrichment (6-mer frequency, TF over GST control) with ELF3; 1.02 fold enrichment (6-mer frequency, TF over GST control) in the assay with CRX; 1.15 fold enrichment (6-mer frequency, TF over GST control) with ETV1.
For the sequence AACCTT, the binding signal was 1.24 fold enrichment (6-mer frequency, TF over GST control) in the assay with FEV; 1.3 fold enrichment (6-mer frequency, TF over GST control) with ETV5; 1.66 fold enrichment (6-mer frequency, TF over GST control) in the assay with HSF1; 1.17 fold enrichment (6-mer frequency, TF over GST control) in the assay with SPIC; 1.27 fold enrichment (6-mer frequency, TF over GST control) with ELF4; 1.36 fold enrichment (6-mer frequency, TF over GST control) with ELK4. The binding signal in the assay with ETV2 was 1.13 fold enrichment (6-mer frequency, TF over GST control); with ELF3, 1.23 fold enrichment (6-mer frequency, TF over GST control); with CRX it was 1.39 fold enrichment (6-mer frequency, TF over GST control); with ETV1, 1.29 fold enrichment (6-mer frequency, TF over GST control).
